Laboratory results from PubChem BioAssay (NCI).
Values joined by “and” are separate entries in the source; they are usually repeats but may differ in a detail not shown here. Equal entries are not always repeated. The panel holds about 79,000 compounds, 15% with a hit somewhere; the sample as a whole holds those more often. Rule as the data show it: active = growth inhibition above about 70%; inactive = the rest.

Assays:
[1] = NCI Yeast Anticancer Drug Screen. Data for the rad50 strain (AID 155);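 also: 0% = growth of vehicle-only cultures of the same strain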; settings: S. cerevisiae rad50 strain growth inhibition; at 50.0 µM; active compounds read high
How it was run: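 Cells are treated with compound, grown, and their growth is then scored against vehicle-only cultures of the same repair-deficient yeast strain.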

[2] = NCI Yeast Anticancer Drug Screen. Data for the mec2-1 strain (AID 157); settings: S. cerevisiae mec2-1 strain, at 50.0 µM, active compounds read high
How it was run: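 Mutant yeast (mec2-1) grown with compound; growth inhibition relative to vehicle control reported.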

[3] = NCI Yeast Anticancer Drug Screen. Data for the sgs1 mgt1 strain (AID 161);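 also: 0% = growth of cultures given vehicle only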; settings: S. cerevisiae sgs1 mgt1 strain, at 50.0 µM, active compounds read high
How it was run: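 Compounds are added to genetically altered yeast, and growth is compared with cultures given vehicle alone to give percent inhibition.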

[4] = NCI Yeast Anticancer Drug Screen. Data for the cln2 rad14 strain (AID 165);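 also: 0% = growth equal to vehicle treated cultures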; settings: S. cerevisiae cln2 rad14 strain, at 50.0 µM, active compounds read high
How it was run: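 Readout is yeast growth inhibition versus vehicle-treated controls, using a strain with cln2 and rad14 alterations exposed to compound.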

[5] = NCI Yeast Anticancer Drug Screen. Data for the bub3 strain (AID 167); settings: S. cerevisiae bub3 mutant strain, at 50.0 µM, active compounds read high
How it was run: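 Part of a panel of yeast mutants defective in DNA damage repair or cell cycle regulation. Each strain is grown with compound, and inhibition is calculated relative to solvent-treated cultures.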

[6] = NCI Yeast Anticancer Drug Screen. Data for the mlh1 rad18 strain (AID 175); settings: S. cerevisiae mlh1 rad18 strain growth inhibition; at 50.0 µM; active compounds read high
How it was run: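 Genetically defined yeast (DNA repair-deficient) exposed to compounds; growth inhibition determined relative to vehicle.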

Measured: growth inhibition

CC(CCC(=O)O)C1CCC2C3C(O)CC4CC(O)CCC4(C)C3CC(O)C12C (stereo not given)
inactive: [1] 42.7% and 3.65% | [2] 46.2% and -12.6% | [3] 45.4% and -17.3% | [4] 47.6% and 0.9% | [5] 46.7% and -9.35% | [6] 35.9% and 14.2%

CCC(=O)Oc1cc(C)ccc1C(C)(C)C
inactive: [1] 1.4% and -18.1% | [2] 0.8% and -19.4% | [3] 1.45% and -12% | [4] -3.7% and -1.5% | [5] -0.3% and -13.2% | [6] -3.6% and -5.85%

COC(=O)C(C)(C)O
inactive: [1] -1.2% and 20.4% | [2] 8.2% and -28.9% | [3] -4.15% and -12% | [4] -26.9% and -75.2% | [5] 1.95% and -19.1% | [6] 3.1% and 1.55%

Cc1cccc(OC(=O)Cc2ccccc2)c1
inactive: [1] -17.1% and -34.1% | [2] -14.6% and -8.2% | [3] -6.1% and -8.35% | [4] -9.45% and -38% | [5] 13.6% and -12.9% | [6] -16.2% and -8%

CC(C)(C)c1cc([N+](C)(C)C)cc(C(C)(C)C)n1
inactive: [1] 1.6% and 19.6% | [2] -5.3% and 8.25% | [3] 1.05% and 14.8% | [4] 2.3% and -16.7% | [5] 20.6% and -2.05% | [6] 6.3% and -5.55%

O=C1Nc2ccccc2C(=O)C1=Ic1ccccc1
inactive: [1] 5% and -15.9% | [2] -11.6% and -15.4% | [3] -0.55% and -9.6% | [4] -6% and -25.2% | [5] -7.1% and -4.5% | [6] 4.15% and 17.8%

OCC(O)C(O)C(O)C(O)[C@@H](O)c1nc2ccccc2[nH]1 (stereo not given in full)
inactive: [1] -5.1% and -12.2% | [2] 3% and -0.15% | [3] -2.75% and -4.4% | [4] -34.5% and -16.2% | [5] 2.8% and 21.2% | [6] -3.8% and 12.2%

C=C1C(=O)OC2C1CCC(C)C1CCC(=O)OC12C (stereo not given)
inactive: [1] 50.9% and -7.2% | [2] 58.8% and -1.4% | [3] 43.1% and 17.2% | [4] 35% and 18.6% | [5] 64% and 13.6% | [6] 54.5% and 3.8%

CCCCc1c(C)[nH]c(=S)[nH]c1=O
inactive: [1] -6.15% and 5.3% | [2] -14.8% and -14.1% | [3] -4.35% and 0.4% | [4] -6.1% and 13.2% | [5] -0.05% and 15% | [6] -5.45% and 2%

OCCCc1ccncc1
inactive: [1] -6.05% and -8.55% | [2] -4.65% and -4.7% | [3] 2.9% and 4.75% | [4] 8.7% and -7.9% | [5] 3.25% and -0.55% | [6] 12.2% and 7.85%

CCCCCCCCCCSCC(CO)NC(=O)/C=C/c1c(C)[nH]c(=O)[nH]c1=O (stereo not given)
inactive: [1] 1.95% and 30.7% | [2] -13.7% and 15.2% | [3] 2.45% and 2% | [4] -27.2% and 14.8% | [5] -14.4% and -14% | [6] 9.55% and -47.1%

Cc1cc(C)c(C(=O)C(C)C(c2ccccc2)c2ccc(Cl)cc2)c(C)c1 (stereo not given)
inactive: [1] -16.4% and -14.6% | [2] -19.2% and -5.7% | [3] -12.8% and -16.1% | [4] 17.8% and -2.55% | [5] -8.7% and -10.6% | [6] -15.2% and -2.45%

CC(=O)c1c(-c2cccc3ccccc23)c(C#N)c(=S)n(C2OC(CO)C(O)C(O)C2O)c1C (stereo not given)
inactive: [1] -18.7% and 15.5% | [2] 12.1% and 15% | [3] 2.25% and 32% | [4] 12.3% and 28.2% | [5] 21.1% and 32.1% | [6] 1.55% and 44.9%

N=C(N)/C=C\C(=O)O
inactive: [1] 1.65% and 2.05% | [2] -9.35% and -13.2% | [3] 4.4% and -11.1% | [4] 17.4% and 14.3% | [5] -21.4% and -33.8% | [6] -4.9% and -14.8%

CC(C)N=C(N)C(N)=NC(C)C
inactive: [1] 20.1% and -65.4% | [2] -18% and 6.55% | [3] -2.5% and -13.2% | [4] -67.2% and -46.5% | [5] 1.8% and -11.1% | [6] -14.6% and -16.9%

CN(C)CC1CC(=O)C(CN(C)C)CC1=O (stereo not given)
inactive: [1] 7.35% and -5.3% | [2] 1.85% and -5.7% | [3] -10.1% and -21.7% | [4] 4% and -37.1% | [5] -7.45% and -15.6% | [6] 18.6% and -8.8%

Nc1ccc(C(=O)NCC(=O)O)cc1
inactive: [1] 13.4% and 10.3% | [2] 3.65% and -4.8% | [3] 3.25% and 5.05% | [4] -41.3% and 15.2% | [5] 6.75% and -3.5% | [6] 0.4% and 16.7%

O=[N+]([O-])c1cc(S(=O)(=O)O)ccc1Cl
inactive: [1] -9.65% and 14.6% | [2] 3.25% and -1.15% | [3] -9.3% and -7.65% | [4] 9.2% and 12.7% | [5] 0.1% and 6.25% | [6] 15.2% and 14.8%

N#CC(c1ccc([N+](=O)[O-])cc1)C(CC(=O)c1ccccc1)c1ccccc1 (stereo not given)
inactive: [1] -1.3% and -14.2% | [2] -3% and -14.6% | [3] -15.2% and -17.2% | [4] -28.3% and -46.9% | [5] 37.8% and 12.6% | [6] 36.5% and 14.3%

NCCCNCCSSC/C=C\CSSCCNCCCN
inactive: [1] 1.9% and -5.5% | [2] -15.6% and -4.85% | [3] 1.8% and -15.3% | [4] 1.15% and -16.8% | [5] 7.85% and -2.3% | [6] 11.3% and 1.45%
